Results: PubChem BioAssay (Tox21)
Values joined by “and” are separate entries in the source; they are usually repeats but may differ in a detail not shown here. Identical values can stand only once. Inconclusive results are not listed. Where a call stands in place of a potency, no number is given. Where a structure was tested more than once in an assay, its records may differ in their call. Active and inactive are the calls of the source. Calls follow the shape of the dose curve; as a rule, active = well fitted curve in the direction sought with a large enough effect in the repeat runs; inconclusive = weak or mixed curves; inactive = no such curve, though single readings can be large; an effect the other way counts as inactive or inconclusive. Residues, ends and D or L forms follow the SMILES beside them.

Columns and labels:
[1] = qHTS RealTime-Glo MT Cell Viability Assay in HEK293 cells - 16 hour (AID 1224872); also: top concentration of the series differs between compounds; nearly all actives have a fitted effect of over 50% in size
Summary of the method: (§1)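 Homogeneous bioluminescent viability format in HEK293 cells (600 cells/well). Following 5 h at 37 C/5% CO2, 23 nL compound was pintooled; the signal was measured repeatedly during 40 h incubation.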

[2] = qHTS RealTime-Glo MT Cell Viability Assay in HepG2 cells - 8 hour (AID 1224873); also: nearly all actives have a fitted effect of over 55% in size
Summary of the method: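 HepG2 cells (600/well) mixed with RealTime-Glo MT reagent, settled 5 h at 37 C/5% CO2 before compound addition. Nonlytic NanoLuc luminescence from viable-cell prosubstrate reduction read repeatedly during 40 h treatment at 37 C.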

[3] = qHTS RealTime-Glo MT Cell Viability Assay in HEK293 cells - 40 hour (AID 1224874); conditions: RealTime-Glo luminescence; max response: stronger effect = lower value; also: nearly all actives have a fitted effect of over 50% in size
Summary of the method: (§2)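 Real-time viability in HEK293: signal arises when living cells convert a prosubstrate for NanoLuc in the medium, so luminescence tracks viable cell number. Compound (23 nL, DMSO) added 5 h post-seeding; kinetic reads at 0–40 h, 37 C.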

[4] = A CellTox Green Cytotoxicity Assay to monitor cytotoxicity in HEK293 cells - 24 hour (AID 1224875); also: series mostly up to about 77 µM; nearly all actives have a fitted effect of over 45% in size
Summary of the method: (§3)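 Cells (HEK293, 600/well) and dye reagent are dispensed together. After 5 h at 37 C, 23 nL compound is pinned in. Plates stay at 37 C for 40 h with fluorescence read at 0h, 8h, 16h, 24h, 32h and 40h.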

[5] = A CellTox Green Cytotoxicity Assay to monitor cytotoxicity in HepG2 cells - 16 hour (AID 1224876); also: nearly all actives have a fitted effect of over 45% in size; also: potency is read from the fitted curve at half-maximal effect
Summary of the method: (§4)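 Cells and non-lytic dye reagent are dispensed together (600 HepG2 cells/well) and incubated 5 h before DMSO compound transfer. Kinetic fluorescence is then recorded in the same wells during 40 h at 37 C.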

[6] = qHTS RealTime-Glo MT Cell Viability Assay in HepG2 cells - 32 hour (AID 1224877); also: nearly all actives have a fitted effect of over 55% in size
Summary of the method: (§5)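 Cell number in HepG2 cultures estimated from NanoLuc luminescence generated by metabolic reduction of a prosubstrate by living cells. The homogeneous, nonlytic format allowed repeated reads at 0, 8, 16, 24, 32 and 40 h of compound exposure.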

[7] = A CellTox Green Cytotoxicity Assay to monitor cytotoxicity in HepG2 cells - 24 hour (AID 1224878); also: nearly all actives have a fitted effect of over 45% in size; also: potency is read from the fitted curve at half-maximal effect
Summary of the method: as §4

[8] = A CellTox Green Cytotoxicity Assay to monitor cytotoxicity in HepG2 cells - 40 hour (AID 1224879); also: nearly all actives have a fitted effect of over 40% in size; also: potency is read from the fitted curve at half-maximal effect
Summary of the method: as §4

[9] = qHTS RealTime-Glo MT Cell Viability Assay in HEK293 cells - 0 hour (AID 1224880); also: nearly all actives have a fitted effect of over 45% in size; also: potency is read from the fitted curve at half-maximal effect
Summary of the method: as §2

[10] = A CellTox Green Cytotoxicity Assay to monitor cytotoxicity in HEK293 cells - 32 hour (AID 1224881); also: nearly all actives have a fitted effect of over 40% in size; also: potency is read from the fitted curve at half-maximal effect
Summary of the method: as §3

[11] = A CellTox Green Cytotoxicity Assay to monitor cytotoxicity in HepG2 cells - 0 hour (AID 1224882); also: nearly all actives have a fitted effect of over 35% in size; also: potency is read from the fitted curve at half-maximal effect
Summary of the method: as §4

[12] = A CellTox Green Cytotoxicity Assay to monitor cytotoxicity in HepG2 cells - 32 hour (AID 1224883); also: nearly all actives have a fitted effect of over 50% in size; also: potency is read from the fitted curve at half-maximal effect
Summary of the method: as §4

[13] = A CellTox Green Cytotoxicity Assay to monitor cytotoxicity in HEK293 cells - 8 hour (AID 1224884); also: nearly all actives have a fitted effect of over 35% in size; also: potency is read from the fitted curve at half-maximal effect
Summary of the method: as §3

[14] = qHTS RealTime-Glo MT Cell Viability Assay in HepG2 cells - 16 hour (AID 1224885); also: nearly all actives have a fitted effect of over 50% in size
Summary of the method: as §5

[15] = qHTS RealTime-Glo MT Cell Viability Assay in HEK293 cells - 24 hour (AID 1224886)
Summary of the method: as §1

[16] = qHTS RealTime-Glo MT Cell Viability Assay in HEK293 cells - 8 hour (AID 1224887)
Summary of the method: as §2

[17] = A CellTox Green Cytotoxicity Assay to monitor cytotoxicity in HEK293 cells - 16 hour (AID 1224888); also: nearly all actives have a fitted effect of over 35% in size
Summary of the method: as §3

[18] = qHTS RealTime-Glo MT Cell Viability Assay in HepG2 cells - 0 hour (AID 1224889); also: nearly all actives have a fitted effect of over 50% in size; also: potency is read from the fitted curve at half-maximal effect
Summary of the method: as §5

[19] = A CellTox Green Cytotoxicity Assay to monitor cytotoxicity in HepG2 cells - 8 hour (AID 1224890); also: nearly all actives have a fitted effect of over 45% in size; also: potency is read from the fitted curve at half-maximal effect
Summary of the method: as §4

[20] = qHTS assay to identify small molecule antagonists of the estrogen receptor alpha (ER-alpha) signaling pathway using the BG1 cell line in the presence of 0.1 nM 17-beta-estradiol - cell viability counter screen (AID 1259241); also: nearly all actives have a fitted effect of over 40% in size; also: potency is read from the fitted curve at half-maximal effect
Summary of the method: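 In this screen, hormone-deprived VM7Luc4E2 cells were seeded at 4,000 per well, dosed with compound and 0.1 nM estradiol final, and incubated 22 hr at 37C and 5% CO2; fluorogenic live-cell protease signal reported viability.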

Structure (SMILES)	Potency [1]	outcome [2]	max response [3]	Potency [4]	Potency [5]	Potency [6]	Potency [7]	Potency [8]	Potency [9]	Potency [10]	Potency [11]	Potency [12]	Potency [13]	Potency [14]	Potency [15]	Potency [16]	Potency [17]	Potency [18]	Potency [19]	Potency [20]
NC(N)=NC(=O)c1nc(Cl)c(N)nc1N	inactive	inactive	-9.86% (inactive) and -7.01% (inactive) and -5.97% (inactive)	inactive	inactive	inactive	inactive	inactive	inactive	inactive	inactive	inactive	inactive	inactive	inactive	inactive	inactive	inactive	inactive	inactive
C1N2CN3CN1CN(C2)C3	inactive	inactive	5.73% (inactive) and 6.94% (inactive) and 0.249% (inactive)	inactive	inactive	inactive	inactive	inactive	inactive	inactive	inactive	inactive	inactive	inactive	inactive	inactive	inactive	inactive	inactive	inactive
CC(=O)OCC(COC(C)=O)OC(C)=O	inactive	inactive	1.3% (inactive) and 11.6% (inactive) and 13.6% (inactive)		inactive		inactive	inactive	inactive	inactive	inactive	inactive	inactive	inactive	inactive	inactive	inactive	inactive	inactive	inactive
O=C(O)CS	inactive	inactive	1.63% (inactive) and 9.97% (inactive) and 1.26% (inactive)	inactive	inactive		inactive	inactive	inactive	inactive	inactive	inactive	inactive	inactive		inactive	inactive	inactive	inactive	inactive
O=C(O)CCC(=O)O	inactive	inactive	9.17% (inactive) and -2.49% (inactive) and -2.75% (inactive)	inactive	inactive		inactive	inactive	inactive	inactive	inactive	inactive	inactive	inactive		inactive	inactive	inactive	inactive	inactive
Cc1cc(=O)n(-c2ccccc2)n1C	inactive	inactive	5.11% (inactive) and 3.11% (inactive) and 1.5% (inactive)		inactive		inactive	inactive	inactive	44.8 µM (active) and inactive	inactive	inactive	inactive	inactive		inactive		inactive	inactive	inactive
O=C1CN(/N=C/c2ccc([N+](=O)[O-])o2)C(=O)N1	inactive	inactive	-21.3% (inactive) and -17.7% (inactive)		inactive	inactive	inactive	inactive	inactive	inactive	inactive	inactive	inactive	inactive	inactive	inactive	inactive	inactive	inactive	
Cc1ccccc1C(OCCN(C)C)c1ccccc1 (stereo not given)	inactive	inactive	-3.03% (inactive) and -20.7% (inactive) and -19.7% (inactive)	inactive	inactive		inactive	inactive	inactive	inactive	inactive	inactive	inactive	inactive	inactive	inactive	inactive	inactive	inactive	inactive
COC(=O)[C@H](Cc1ccccc1)NC(=O)[C@@H](N)CC(=O)O (H-Asp-Phe-OMe)	inactive	inactive	0.561% (inactive) and -0.312% (inactive) and -3.38% (inactive)		inactive		inactive	inactive	inactive	inactive	inactive	inactive	inactive	inactive	inactive	inactive	inactive	inactive	inactive	inactive
CCCN(CCC)S(=O)(=O)c1ccc(C(=O)O)cc1	inactive	inactive	-6.3% (inactive) and -3.84% (inactive) and 10.6% (inactive)		inactive	inactive	inactive	inactive	inactive	inactive	inactive	inactive	inactive	inactive	inactive	inactive	inactive	inactive	inactive	inactive
CNC[C@H](O)c1cccc(O)c1	inactive	inactive	8.72% (inactive) and 5.33% (inactive) and 3.68% (inactive)	inactive	inactive		inactive	inactive	inactive	inactive	inactive	inactive	inactive	inactive	inactive	inactive	inactive	inactive	inactive	inactive
Cc1ccc(S(=O)(=O)NC(=O)NN2CCCCCC2)cc1	inactive	inactive	3.5% (inactive) and 3.12% (inactive) and 7.81% (inactive)	inactive	inactive		inactive	inactive	inactive	inactive	inactive	inactive	inactive	inactive		inactive	inactive	inactive	inactive	inactive
CCOc1ccc(NC(=O)CC(C)O)cc1 (stereo not given)	inactive	inactive	-0.988% (inactive) and -3.57% (inactive) and -1.9% (inactive)		inactive		inactive	inactive	inactive	inactive	inactive	inactive	inactive	inactive	inactive	inactive	inactive	inactive	inactive	inactive
OC(Cn1cncn1)(Cn1cncn1)c1ccc(F)cc1F	inactive	inactive	7.44% (inactive) and 0.305% (inactive) and 5.93% (inactive)		inactive		inactive	inactive	inactive	inactive	inactive	inactive	inactive	inactive		inactive	inactive	inactive	inactive	inactive
CC(O)C(=O)O (stereo not given)	inactive	inactive	13.3% (inactive) and 7.35% (inactive) and 12.9% (inactive)	inactive	inactive		inactive	inactive	inactive	inactive	inactive	inactive	inactive	inactive	inactive	inactive	inactive	inactive	inactive	inactive
NC(=O)c1cnccn1	inactive	inactive	-0.816% (inactive) and 11.3% (inactive) and 0.0586% (inactive)		inactive		inactive	inactive	inactive	inactive	inactive	inactive	inactive	inactive	inactive	inactive	inactive	inactive	inactive	inactive
O=C(O)c1cc(N=Nc2ccc(S(=O)(=O)Nc3ccccn3)cc2)ccc1O	inactive	inactive	-2.85% (inactive) and -13.7% (inactive) and 1.5% (inactive)	inactive	inactive	inactive	inactive	inactive	12.3 µM (active) and 19.5 µM (active) and 16.9 µM (active)	inactive	inactive	inactive	inactive	inactive		inactive	inactive	11 µM (active) and 21.9 µM (active)	inactive	24.4 µM (active) and 30.6 µM (active)
O=S(=O)(O)c1ccc2cc(O)ccc2c1	inactive	inactive	-0.603% (inactive) [middle of 4 runs]		inactive		inactive	inactive	inactive	inactive	inactive	inactive	inactive	inactive	inactive	inactive	inactive	inactive	inactive	inactive
O=C(c1ccccc1)c1ccccc1	inactive	inactive	-7.38% (inactive) and -0.339% (inactive) and 9.06% (inactive)	inactive	inactive	inactive	inactive	inactive	inactive	inactive	inactive	inactive	inactive	inactive	inactive	inactive	inactive	inactive	inactive	inactive
Nc1ccn([C@H]2CC[C@@H](CO)O2)c(=O)n1	inactive	inactive	5.91% (inactive) and 4.06% (inactive) and 6.95% (inactive)	inactive	inactive	inactive	inactive	inactive	inactive	inactive	inactive	inactive	inactive	inactive		inactive	inactive	inactive	inactive	inactive
CC(C)(Oc1ccc(C2CC2(Cl)Cl)cc1)C(=O)O (stereo not given)	inactive	inactive	2.51% (inactive) and 10.4% (inactive)		inactive	inactive	inactive	inactive	inactive	inactive	inactive	inactive	inactive	inactive	inactive	inactive	inactive	inactive	inactive	inactive
CCCCC1C(=O)N(c2ccccc2)N(c2ccccc2)C1=O	inactive	inactive		inactive	inactive	inactive	inactive	inactive	inactive	inactive	inactive	inactive	inactive	inactive	inactive	inactive	inactive		inactive	inactive
Nc1ccc(S(=O)(=O)Nc2nccs2)cc1	inactive	inactive	5.06% (inactive) [middle of 4 runs]		inactive and 38.9 µM (active)	inactive	inactive and 43.6 µM (active)	inactive and 38.9 µM (active)	inactive	inactive and 43.6 µM (active)	inactive and 43.6 µM (active)	inactive and 43.6 µM (active)	inactive and 49 µM (active)	inactive		inactive		inactive	inactive and 43.6 µM (active)	inactive
Cc1cc(=O)[nH]c(=S)[nH]1	inactive	inactive	-0.127% (inactive) and 3.69% (inactive) and 0.841% (inactive)	inactive	inactive		inactive	inactive	inactive	inactive	inactive	inactive	inactive	inactive		inactive	inactive	inactive	inactive	inactive
CCCCCCCCCCCCCCCC(=O)O	inactive	inactive	-14.7% (inactive) and -1.54% (inactive) and -1.33% (inactive)	inactive	inactive		inactive	inactive	inactive	inactive	inactive	inactive	inactive	inactive	inactive	inactive	inactive	inactive	inactive	inactive
